Growth data for eight molecules are collected here from PubChem BioAssay (NCI).

Test in all cases: NCI-60 one-dose screen, 48 h (100 = growth as untreated, 0 = no growth, -100 = all killed)
One assay has as its system HCT-15 colon. The note with it: 10 µM unless noted.
The subject of another assay is HT29 colon. The note with it: 10 µM unless noted.
A further assay relates to SNB-75 CNS. The note with it: 10 µM unless noted.
A further assay concerns SNB-19 CNS. The note with it: 10 µM unless noted.
Another assay has as its system U251 CNS. The note with it: 10 µM unless noted.
Another assay concerns PC-3 prostate. The note with it: 10 µM unless noted.
The subject of the next assay is SK-MEL-5 melanoma. The note with it: 10 µM unless noted.
The test system of a further assay is UACC-62 melanoma. The note with it: 10 µM unless noted.
A further assay deals with LOX IMVI melanoma. The note with it: 10 µM unless noted.
In another assay the test system is SK-MEL-28 melanoma. The note with it: 10 µM unless noted.
Another assay relates to EKVX NSCLC. The note with it: 10 µM.
For the next assay, the system named is SN12C renal. The note with it: 10 µM unless noted.
The test system of the next assay is UO-31 renal. The note with it: 10 µM unless noted.
In the next assay the test system is TK-10 renal. The note with it: 10 µM unless noted.
In the next assay the test system is ACHN renal. The note with it: 10 µM unless noted.
The subject of a further assay is CAKI-1 renal. The note with it: 10 µM unless noted.
A further assay relates to A498 renal. The note with it: 10 µM unless noted.
The test system of another assay is CCRF-CEM leukemia. The note with it: 10 µM.
Another assay has as its system MOLT-4 leukemia. The note with it: 10 µM unless noted.
A further assay concerns SK-MEL-2 melanoma. The note with it: 10 µM unless noted.

Each structure is given as a SMILES string. This is part of a sample that, as a whole, favours compounds with a hit. Of some 83,000 tested, about 20% had one in any assay.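 Assay: single dose, 48 h. Readout: percent growth (0 = no net growth; negative = cell death). Active: <10.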 Values without a mark were called inactive. Activity calls are given as the source filed them.

For `CC(CCN1CCN(CCC(C)CC(C)(C)C)C1CC(C)CC(C)(C)C)CC(C)(C)C` (centres undefined), the growth is 87.5% in the assay on HCT-15 colon; 39.4% in the assay with HT29 colon; 80.7% with SNB-75 CNS; 102% in the assay with SNB-19 CNS; 91.6% with U251 CNS; 56.7% in the assay on PC-3 prostate. Further, the growth was 108% in the assay with SK-MEL-5 melanoma; 103% in the assay on UACC-62 melanoma; 81.8% in the assay on LOX IMVI melanoma; 105% in the assay on SK-MEL-28 melanoma; 82.6% in the assay with EKVX NSCLC; 91.2% with SN12C renal. For the same molecule, the growth was 66.2% with UO-31 renal; 85.2% in the assay on TK-10 renal; 90.4% with ACHN renal; 96.4% in the assay with CAKI-1 renal; 112% in the assay on A498 renal; 83.1% in the assay on CCRF-CEM leukemia. Moreover, the growth with MOLT-4 leukemia was 88.7%.
`O=C(/C=C\c1ccc(NCc2ccc(C(=O)O)cc2)cc1)CCl`: the growth with HCT-15 colon was 72.4%; in the assay with HT29 colon it was 84.9%; in the assay on SNB-75 CNS, 91.1%; in the assay on SNB-19 CNS, 96.7%; in the assay with U251 CNS it was 84.5%; in the assay with PC-3 prostate, 96.2%. Moreover, the growth is 100% with SK-MEL-5 melanoma; 84.2% in the assay on UACC-62 melanoma; 5.63% (active) with LOX IMVI melanoma; 104% with SK-MEL-28 melanoma; 97% in the assay with SK-MEL-2 melanoma; 78.6% in the assay with UO-31 renal. Further, the growth in the assay with TK-10 renal is 93.4%; with ACHN renal, 93.3%; in the assay on CAKI-1 renal, 105%; in the assay with A498 renal, 55.6%; in the assay with CCRF-CEM leukemia it was -8.72% (active); in the assay with MOLT-4 leukemia, 6.28% (active).
In the case of `CC(=O)O.[In]`, the growth was 109% with HCT-15 colon; 105% in the assay with HT29 colon; 90.6% with SNB-75 CNS; 109% in the assay with SNB-19 CNS; 98.8% in the assay on U251 CNS; 99.7% with PC-3 prostate. The growth is 95.2% with SK-MEL-5 melanoma; 102% in the assay on UACC-62 melanoma; 35.3% with LOX IMVI melanoma; 112% in the assay on SK-MEL-28 melanoma; 98.4% with SK-MEL-2 melanoma; 109% with SN12C renal. For the same molecule, the growth in the assay on UO-31 renal is 88.4%; in the assay with TK-10 renal, 100%; with ACHN renal, 104%; in the assay on A498 renal it was 112%; in the assay on CCRF-CEM leukemia it was 85.4%; in the assay on MOLT-4 leukemia, 99.9%.
In the case of `CC(=O)Nc1ccc(S(=O)(=O)Cl)cc1`, the growth is 110% with HCT-15 colon; 106% with HT29 colon; 94% in the assay on SNB-75 CNS; 110% with SNB-19 CNS; 95.6% with U251 CNS; 99.8% in the assay on PC-3 prostate. The growth in the assay on SK-MEL-5 melanoma was 98.3%; in the assay with UACC-62 melanoma, 97.9%; with LOX IMVI melanoma it was 94.8%; with SK-MEL-28 melanoma it was 117%; with SK-MEL-2 melanoma, 111%; in the assay on SN12C renal, 94.5%. For the same molecule, the growth is 97.2% in the assay on UO-31 renal; 100% in the assay on TK-10 renal; 113% with ACHN renal; 101% in the assay with A498 renal; 90.9% in the assay with CCRF-CEM leukemia; 104% in the assay with MOLT-4 leukemia.
In the case of `CC1(C)N=C(N)N=C(N)N1c1cccc(CCCCOc2ccccc2)c1`, the growth with HCT-15 colon was 58.5%; in the assay with HT29 colon, 11.3%; with SNB-75 CNS, 60.8%; with SNB-19 CNS, 32.4%; in the assay on U251 CNS, 11.4%; with PC-3 prostate it was -6.9% (active). In addition, the growth is 17.9% in the assay on SK-MEL-5 melanoma; 20.8% with UACC-62 melanoma; 15.9% with LOX IMVI melanoma; 39.3% in the assay with SK-MEL-28 melanoma; 70.7% in the assay on SK-MEL-2 melanoma; 84.2% with UO-31 renal. Moreover, the growth in the assay with TK-10 renal was 24%; in the assay with ACHN renal, 35.1%; in the assay with CAKI-1 renal, 67.7%; with A498 renal, 49.7%; in the assay with CCRF-CEM leukemia, 13.2%; with MOLT-4 leukemia, 14.1%.
In the case of `S=C(N/N=C/c1cc(Cl)cc(Cl)c1)NC12CC3CC(CC(C3)C1)C2`, the growth in the assay with HCT-15 colon is 84.9%; in the assay on HT29 colon, 49.9%; with SNB-75 CNS, 45.6%; with SNB-19 CNS it was 93.6%; with U251 CNS, 40.6%; with PC-3 prostate, 75.5%. The growth in the assay on SK-MEL-5 melanoma was 97%; in the assay on UACC-62 melanoma, 89.5%; in the assay with LOX IMVI melanoma, 45.1%; in the assay on SK-MEL-28 melanoma, 90.9%; in the assay with SK-MEL-2 melanoma it was 116%; with UO-31 renal, 69%. Further, the growth in the assay with TK-10 renal is 11.1%; in the assay with ACHN renal it was 4.44% (active); with A498 renal, 57.1%; with CCRF-CEM leukemia, 50.8%; in the assay on MOLT-4 leukemia, 94.1%.
As to `CC(O)CCC(C)[N+](=O)[O-]` (centres undefined), the growth in the assay on HCT-15 colon was 102%; with HT29 colon, 113%; in the assay on SNB-75 CNS, 83.3%; with SNB-19 CNS it was 99.9%; in the assay on U251 CNS, 99.2%; in the assay on PC-3 prostate, 102%. Further, the growth is 102% in the assay with SK-MEL-5 melanoma; 95.4% in the assay on UACC-62 melanoma; 100% in the assay with LOX IMVI melanoma; 98.3% in the assay with SK-MEL-28 melanoma; 109% in the assay on SK-MEL-2 melanoma; 93.5% with UO-31 renal. Also, the growth in the assay on TK-10 renal is 104%; with ACHN renal, 109%; with CAKI-1 renal it was 104%; with A498 renal, 105%; in the assay with CCRF-CEM leukemia, 102%; in the assay with MOLT-4 leukemia, 102%.
With `CC(=O)N(N=O)c1ccc([N+](=O)[O-])cc1Cl`, the growth with HCT-15 colon was 54.6%; in the assay on HT29 colon, 89.7%; in the assay on SNB-75 CNS, 81.2%; in the assay on SNB-19 CNS, 58.6%; with U251 CNS it was 57.8%; with PC-3 prostate, 47.4%. Further, the growth with SK-MEL-5 melanoma was 18.6%; with UACC-62 melanoma it was 27.9%; in the assay with LOX IMVI melanoma, 72.7%; in the assay on SK-MEL-28 melanoma, 68.5%; with SK-MEL-2 melanoma, 73.1%; in the assay on SN12C renal, 47.4%. For the same molecule, the growth in the assay with UO-31 renal is 57.3%; in the assay with TK-10 renal, 130%; in the assay on ACHN renal, 58.9%; in the assay with CAKI-1 renal, 100%; with CCRF-CEM leukemia, 46.8%; in the assay on MOLT-4 leukemia, 58.4%.
